# Calls of active or inactive are those of the source.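 How the source made its calls: active means inhibition above about 23% in any of six single-dose repeats (limit read from the data); inactive means the rest.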
# Molecular target: Intestinal-type alkaline phosphatase (Homo sapiens) (UniProt P09923)
# Experiment: human IAP inhibitors, confirmation, biochemical, luminescence, single concentration, uHTS hits (AID 434927);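 further: plate controls were DMSO wells with enzyme for no effect and wells lacking enzyme for full effect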
# Conditions: purified human IAP, CDP-Star luminescence, 30 min; at 8.3 µM; hits give high values
# Sequence of Intestinal-type alkaline phosphatase (Homo sapiens) (P09923 whole entry, looked up): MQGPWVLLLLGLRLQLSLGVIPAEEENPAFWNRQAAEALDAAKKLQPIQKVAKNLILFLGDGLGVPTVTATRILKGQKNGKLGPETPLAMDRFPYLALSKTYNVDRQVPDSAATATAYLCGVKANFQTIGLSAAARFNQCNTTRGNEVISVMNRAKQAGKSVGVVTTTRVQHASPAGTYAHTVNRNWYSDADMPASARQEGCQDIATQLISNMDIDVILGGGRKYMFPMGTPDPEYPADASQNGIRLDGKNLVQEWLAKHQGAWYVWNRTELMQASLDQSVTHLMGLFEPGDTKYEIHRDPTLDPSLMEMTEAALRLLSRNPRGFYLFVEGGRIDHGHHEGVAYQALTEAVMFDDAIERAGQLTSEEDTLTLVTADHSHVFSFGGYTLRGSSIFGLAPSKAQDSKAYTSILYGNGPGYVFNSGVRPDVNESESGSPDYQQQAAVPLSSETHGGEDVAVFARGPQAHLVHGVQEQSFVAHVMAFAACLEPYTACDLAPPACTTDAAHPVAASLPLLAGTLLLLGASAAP
row,SMILES,inhibition
1,Cn1nnnc1N=N/C(=N/Nc1ccccc1)c1ccccc1,54.9% (active)
2,Cc1ccc(O)c(/C=N/NC(=O)c2[nH]ncc2Br)c1,23.2% (active)
3,Cc1nc(Nc2nc3c(c(=O)[nH]2)CCC3)nc2ccccc12,-77.6% (inactive)
4,CC(=O)Nc1cccc(-c2csc(Nc3ccccn3)n2)c1,-94.1% (inactive)
5,O=C(NNC(=S)NCc1ccco1)c1ccccc1Br,41.4% (active)
6,Cc1cc(C)cc(OCC(=O)NNC(=O)c2cc(C)[nH]n2)c1,-94.6% (inactive)
7,Cc1ccc(-n2ncc3c(NNC(=O)c4ccco4)ncnc32)cc1C,41.4% (active)
8,Cc1cc(C)cc(CC(Cc2nc3ccccc3[nH]2)c2nc3ccccc3[nH]2)c1 (centres undefined),-323% (inactive)
9,N#Cc1cc(Oc2ccccc2)c(-n2nnc3ccccc32)cc1C#N,40.7% (active)
10,C[C@@H](NC(=O)c1[nH]cnc1C(=O)Nc1ccon1)c1ccccc1,-80% (inactive)
11,Cc1nn(C)c(C(=O)NNC(=S)NCc2ccccc2)c1Cl,-141% (inactive)
12,Cc1ccc(NC(=O)NNC(=O)c2cc3ccccc3cc2O)cc1,-69.5% (inactive)
13,COc1ccccc1C1CN(c2ccccc2)N=C1c1cccs1 (centres undefined),-128% (inactive)
14,CCOc1cc(/C=N/NC(=O)C(=O)N/N=C/c2ccc(O)c(OCC)c2)ccc1O,-47.6% (inactive)
15,O=C(CCN1CCN(Cc2ccccc2)CC1)NNC(=O)Nc1cccc(C(F)(F)F)c1,-0.057% (inactive)
16,O=C1Nc2ccc(Br)cc2C12NNc1ccccc1O2 (centres undefined),35% (active)
17,c1ccc(CSCCc2ccncc2)cc1,-33.2% (inactive)

row,SMILES,inhibition
1,COc1cccc(-c2nc(CS(=O)(=O)CC(=O)Nc3cc(OC)ccc3OC)c(C)o2)c1,31.5% (active)
2,CCc1nnc(NC(=O)CSc2nnc(C)c(=O)n2N)s1,41.3% (active)
3,Cc1cc(C(=O)NNC(=O)COc2c(C)cc(Br)cc2C)n[nH]1,-0.057% (inactive)
4,COc1cccc(/C=N/Nc2nn3cnnc3c3ccccc23)c1O,40.4% (active)
5,Cc1cc(=O)[nH]c(-n2[nH]c3c(c2=O)CCCC3)n1,55.9% (active)
6,O=C(CCNS(=O)(=O)c1ccccc1C(F)(F)F)NNC(=O)c1csc(N2CCOCC2)n1,0.0741% (inactive)
7,C/C(=N/Nc1ccccc1[N+](=O)[O-])c1ccc([N+](=O)[O-])cc1,-233% (inactive)
8,CC1=NN(c2nc3ccccc3[nH]2)C(=O)/C1=C/N(C)C,-57% (inactive)
9,O=C(N/N=C/c1ccc2cccnc2c1)c1nc2ccccc2c(=O)[nH]1,-193% (inactive)
10,CNc1nnc(-c2cc3ccccc3oc2=O)s1,33.1% (active)
11,COc1cc(/C=N\NS(=O)(=O)c2ccccc2)cc(OC)c1OC,30.7% (active)
12,Cc1cccn2c(=O)c3cc(C(=O)NC4CCCC4)c(=N)n(C4CCCCC4)c3nc12,-122% (inactive)
13,COC(=O)c1ccccc1-c1c2ccc(=N)cc-2oc2cc(N)ccc12,34.6% (active)
14,Cc1nc2c3ccccc3nc(NNC(=O)CCC(=O)NCCC(C)C)n2n1,-64.4% (inactive)
15,CCOc1ccc(CC(=O)NNC(=S)NCCc2ccccc2)cc1,77.5% (active)
16,CCOCCCNC(=O)CCC(=O)NNc1nc2ccccc2c2nc(-c3ccccc3)nn12,48.4% (active)
17,C#CCOCCOCCOCCNc1nc(N2CCN(C(=O)CCCCCCCCCCNC(=O)[C@H]([C@@H](C)CC)n3cc(CCCCN=C(N)N)nn3)CC2)nc(N2CCN(C(=O)CCCCCCCCCCNC(=O)[C@H](CO)n3cc(CCCSC)nn3)CC2)n1,38.5% (active)
